Sampled rows, rich in hits. Any-hit rate of the full collection: about 0.72%.
RGS4 inh: human RGS4 inhibition; Transcreener GDP fluorescence polarization, RGS4-accelerated GTP hydrolysis; Potency, µM (series often up to 114 µM), inactives show at the highest dose activity change, negative = inhibition, usual class: inhibitors; 390,000 tested, 0.039% active; AID 504845; also: potency is read from the fitted curve at half-maximal effect; nearly all actives have a fitted effect of over 75% in size
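MLSMR compounds (23 nl, pin-transferred) preincubated 10 min at room temperature with a 500nM (2x) first reagent, then RGS4 at 900nM (2x) plus Transcreener GDP mix added; fluorescence polarization (620/688 nm) read before and after 90 min at 30 °C.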
Eya2 phos inh: inhibitors of human Eya2 phosphatase activity | recombinant Eya2, OMFP fluorescence dephosphorylation (OMFP is methylfluorescein phosphate) | Potency, µM (doses to about 76.9 µM), without a hit: top-dose activity, negative = inhibition, most hits filed as inhibitors | 330,000 tested, 0.006% active | AID 488837; also: potency is read from the fitted curve at half-maximal effect
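Eya2 (0.2 uM) preincubated 10 min at ambient with compound, then OMFP substrate added at 50 uM; 10 min reaction in 50 mM HEPES pH 7.5, 50 mM NaCl, 5 uM MgCl2, 0.05% BSA, 1 mM DTT. Fluorescence read at Ex 485/Em 525 nm.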
CtBP-E1A blk: CtBP/E1A binding inhibition. AlphaScreen GST-E1A/His-CtBP binding, 1536-well; stronger effect = lower value. activity change, % (concentration not given with the values). 340,000 tested, 0.49% active; in the data active = activity change below about -65%; inconclusive = mostly about -30% to -63%
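In 5 uL wells, 23 nL compound meets equimolar GST-E1A and His-CtBP (5X stock 125 nM each) for 2 h, 37 °C. Beads (5X, 50 ug/mL) then 1 h, 37 °C, dark.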
Six1-Eya2 blk: Six1/Eya2 interaction inhibition. AlphaScreen GST-Six1/His-Eya2 binding, biochemical; stronger effect = lower value. activity change, % (no concentration beside the values). AID 651725. 360,000 tested, 0.56% active. Q15475+O00167; in the data active = activity change below about -65%; inconclusive = mostly about -30% to -63%
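AlphaScreen luminescence read after one hour at 37 °C in darkness. Pin-transferred compounds met GST-Six1 and His-Eya2 protein (5X stock 250 nM/500 nM) plus glutathione donor and Ni-chelate acceptor beads (5X, 50 ug/mL).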
PI4K2A inh: inhibitors of human PI4K2A; Q9BTU6; purified PI4K2A, ADP-Glo luminescence, 1 h; stronger effect = lower value; activity change, negative = inhibition, % at 76.9 µM; 420,000 tested, 0.13% active; AID 1346378; in the data active = activity change below about -50%; inconclusive = mostly about -30% to -49%;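 also: -100% = wells without enzyme as full effect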
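ADP-Glo luminescence measured ADP generated by PI4K2A enzyme (4 ug/mL before mixing) with 1.2 mM PI substrate (pre-mix) and 300 microM ATP (pre-mix). Tris pH7.5 buffer with MgCl2, Triton X-100; 1 h reaction at ambient temperature.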
USP2a inh: inhibitors of human ubiquitin-specific protease USP2a | 330,000 tested, 0.01% active | O75604 | USP2 core, Ub-CHOP2 coupled fluorogenic reporter, 485/531 | Potency, µM (titrated, usually from 38.3 µM), without a hit: top-dose activity change, negative = inhibition, hits mostly inhibitors;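 also: potency is read from the fitted curve at half-maximal effect; plate controls were DMSO wells for no effect and full inhibition by NEM control for full effect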
Target sequence (O75604 whole entry, looked up): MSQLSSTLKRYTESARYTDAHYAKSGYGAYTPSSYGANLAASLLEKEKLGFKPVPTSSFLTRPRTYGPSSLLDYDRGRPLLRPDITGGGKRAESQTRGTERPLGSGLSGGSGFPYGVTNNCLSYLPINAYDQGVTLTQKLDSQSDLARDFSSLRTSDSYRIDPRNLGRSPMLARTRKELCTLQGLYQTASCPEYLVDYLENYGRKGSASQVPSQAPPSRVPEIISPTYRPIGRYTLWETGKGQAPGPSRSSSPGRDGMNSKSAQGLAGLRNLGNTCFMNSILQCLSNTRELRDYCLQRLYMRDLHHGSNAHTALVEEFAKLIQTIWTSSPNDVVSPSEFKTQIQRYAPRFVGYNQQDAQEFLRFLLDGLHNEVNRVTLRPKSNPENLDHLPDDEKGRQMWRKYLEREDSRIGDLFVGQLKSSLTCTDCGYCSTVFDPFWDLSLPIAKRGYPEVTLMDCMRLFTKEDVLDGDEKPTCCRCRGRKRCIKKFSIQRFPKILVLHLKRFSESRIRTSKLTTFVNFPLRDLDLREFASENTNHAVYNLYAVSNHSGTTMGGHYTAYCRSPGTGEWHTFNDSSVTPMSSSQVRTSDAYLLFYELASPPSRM
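Deubiquitinase activity read as fluorescence (485/531 nm) after Ub-CHOP2 cleavage activates the enterokinase reporter on its substrate; USP2 core 10nM, Ub-CHOP2 and substrate 25nM each, 30min compound preincubation then 60min RT; data normalized to NEM, curves fitted.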
The depositor's hits bear a star; i = inactive; ? = inconclusive; · = no result given; ! = repeats disagree; [ ] = remark or other dose. Unless noted, calls follow the shape of the dose curve; as a rule, active = well fitted curve in the direction sought with a large enough effect; inconclusive = small, poorly fitted or top-dose-only effect, or another doubt; inactive = no such curve, though single readings can be large; an effect the other way counts as inactive or inconclusive. Unless noted, % is scaled to controls: 0 for no effect and ±100 for the full control effect.

SMILES | RGS4 inh | Eya2 phos inh | CtBP-E1A blk | Six1-Eya2 blk | PI4K2A inh | USP2a inh
COC(=O)C1=C(C)NC(C)=C(C(=O)OCCSc2ccccc2)C1C (stereo unspecified) | 37.7µM* | · | · | · | · | ·
CC(C)(C)OC(=O)NCCC(=O)N/N=C/c1cccc2cccnc12 | 1.9% | -0.7% | -79.0* | ? | -5.1 | 0.3%
COc1cc2nc(Cl)nc(N)c2cc1OC | · | · | · | · | -3.7 | ·
O=C1NCCCC1C(=O)N/N=C/c1cc([N+](=O)[O-])ccc1O (stereo unspecified) | 22.0% | -9.5% | -96.3* | -69.1* | -0.2 | 1.6%
O=C(OCC#CCSc1nnc(-c2cccc3ccccc23)o1)C1CC1 | · | · | · | · | -4.2 | ·
COc1ccc(-c2cn3nc(N4CCC(C(=O)Nc5ccccc5OC)CC4)sc3n2)cc1 | -3.7% | · | · | · | 0.8 | ·
Cc1ccc(NC(=O)CN2C(=O)N/C(=C/c3cccn3-c3ccc(C(=O)O)cc3)C2=O)cc1 | -21.7% | -0.3% | 12.1 | -73.9* | ? | -0.1%
COc1ccc(C(CCNCc2ccc(N(C)C)cc2)c2ccccc2OC)cc1 (stereo unspecified) | 9.2% | ? | -74.9* | -73.9* | 6.4 | 3.4%
COc1c2ccccc2nn1C(C)C | · | · | 3.0 | -3.2 | 6.4 | ·
COc1ccc(-c2cn3cc(C(=O)NN)ccc3n2)cc1 | -33.5% | -4.0% | 11.8 | -23.5 | -71.6* | -0.1%
NC1(C(=O)O)CCc2cc(P(=O)(O)O)ccc21 (stereo unspecified) | 37.7µM* | · | · | · | · | ·
COc1ccc(NC(=O)CCC(=O)Nc2cc(OC)c(NC(=O)c3cccs3)cc2OC)cc1 | 4.5% | -16.4% | -79.3* | -79.3* | 5.3 | -1.0%
O=C(N/N=C/c1cc([N+](=O)[O-])ccc1O)c1cccc2cc[nH]c12 | 9.8% | -14.2% | -93.1* | -70.3* | -10.8 | 4.8%
COC(=O)CCNC(=O)N1CCN(c2nnc(C)c3c(C)n(-c4ccccc4)nc23)CC1 | -15.9% | · | · | · | -1.9 | ·
COCc1ccc(O)c2ncccc12 | -31.7% | 12.9% | -95.0* | -91.2* | -11.4 | -3.9%
CCOc1ccc(NC(=O)CSc2ccc3nnc(-c4cccnc4)n3n2)cc1 | 5.3% | -15.0% | -2.9 | -18.1 | 5.2 | 2.2%
CCOC(=O)N1CCN(C(=O)C[C@H]2C[C@@]3(C(=O)OC)C(=C[C@H](C(C)C)O[C@@H]3C3CC3)N(Cc3ccc4c(c3)OCO4)C2=O)CC1 | · | · | · | · | -1.5 | ·
Cc1nc2ccccn2c1C(=O)NNC(=S)Nc1ccc(Cl)cc1 | -19.6% | 7.3% | 1.7 | -4.2 | -0.5 | 0.0%
CCCCC(CC)CNC(=O)c1ccc2c(=O)n(Cc3ccc(OC)cc3)c(=O)[nH]c2c1 (stereo unspecified) | -7.5% | · | · | · | -21.6 | ·
CCOc1ccccc1N1CCN(Cc2ccco2)CC1 | 0.7% | -0.9% | -11.2 | -14.2 | -13.7 | 2.1%
COc1cc2nc(CN(C)Cc3nc4ccccc4c(=O)[nH]3)[nH]c(=O)c2cc1OC | -17.5% | 11.2% | -66.3* | -66.2* | -4.5 | 0.7%
Cc1cc(C)cc(NC2=C(N)C(=O)c3ccccc3C2=O)c1 | -32.8% | -6.3% | ? | -70.2* | -50.3* | 1.0%
O=c1c(CO)cc(CO)cc(CO)c1O | 12.6% | -8.3% | · | -89.9* | -0.4 | -2.0%
Cc1c(Cl)cccc1NC(=O)CSc1nc(=O)n(Cc2ccco2)c2c1CCC2 | -8.1% | · | · | · | -1.3 | ·
COc1cc(SC#N)ccc1N=Cc1c(C)[nH]n(-c2ccc(C)cc2C)c1=O | ? | · | -19.1 | -29.6 | -53.6* | ·
Cc1ccc(C=C2C(=O)c3ccccc3C2=O)s1 | -14.2% | -17.1% | 3.7 | -2.0 | -53.1* | 0.6%
CCOc1cc(C(=O)Nc2ccc(-c3nc4cc(Cl)ccc4o3)cc2)cc(OCC)c1OCC | 25.2% | · | · | · | -6.0 | ·
N#C/C(=C\c1ccc(O)c(O)c1)C(=O)NCCCCc1ccccc1 | i | · | · | · | · | ·
O=C1CSC(=S)N1/N=C/c1ccc2c(c1)OCCO2 | ? | 9.5% | -81.8* | -27.8 | 3.2 | 1.3%
Cc1cc(/C=N/NC(N)=S)c(O)c(/C=N/NC(N)=S)c1 | -40.1% | 58.9% | -91.6* | -86.9* | -6.8 | ?
